An excerpt weighted towards active compounds, which were near 32% of everything screened.
PostGolgi yeast – growth inhibition of a yeast mutant, post-Golgi transport screen; AID 739; actives 0.9% (n = 98,000); inhibition, % at 10 µM; post-Golgi transport phenotypic cell assay;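 further: yeast cells grown in 1536-well plates; yeast grown about 18 h at 30C before absorbance read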
CYP2C19 activ – activators of human cytochrome P450 2C19 | recombinant CYP2C19, luciferin-H EGE luminescence; active compounds read high; 0 = fully inhibited enzyme, 1 = untreated enzyme | activation factor at 5 µM | 96,000 tested, under 10 active;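 active means activation factor of at least 2 at 5 µM in the primary screen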;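 further: 0 = wells with 2.5 mM tranylcypromine and 1 = vehicle-only wells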
CYP2C9 inh – human CYP2C9 inhibition; inhibition, % at 5 µM; actives 20% (n = 96,000); P11712; AID 777; CYP2C9 Supersomes, luciferin-H conversion, luminescence;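 active means blocking of liver enzyme CYP2C9 beyond about 50% at 5 µM, limit read from the data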
Target sequence (P11712 whole entry, looked up): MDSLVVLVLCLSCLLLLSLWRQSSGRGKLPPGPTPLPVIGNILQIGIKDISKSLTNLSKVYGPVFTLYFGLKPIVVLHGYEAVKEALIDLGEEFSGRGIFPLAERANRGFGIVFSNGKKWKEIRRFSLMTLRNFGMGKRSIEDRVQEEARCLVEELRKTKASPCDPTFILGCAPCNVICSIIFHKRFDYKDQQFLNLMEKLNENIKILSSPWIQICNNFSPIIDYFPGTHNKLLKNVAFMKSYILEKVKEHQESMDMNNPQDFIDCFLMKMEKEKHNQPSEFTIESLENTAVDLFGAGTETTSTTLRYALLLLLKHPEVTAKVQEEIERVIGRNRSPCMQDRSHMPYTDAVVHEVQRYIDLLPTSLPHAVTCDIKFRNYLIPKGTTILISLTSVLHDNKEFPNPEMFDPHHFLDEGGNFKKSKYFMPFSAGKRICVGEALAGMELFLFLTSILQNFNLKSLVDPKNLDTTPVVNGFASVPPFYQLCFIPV
PostGolgi ctrl – inhibits growth of the yeast control strain | efflux-deficient yeast background strain, growth absorbance A615, 16 h | inhibition, % at 10 µM | actives 5% (n = 98,000)
CYP2C19 inhib – human CYP2C19 inhibition | actives 21% (n = 96,000) | CYP2C19 Supersomes, luciferin-H EGE luminescence, 30 min | inhibition, % at 5 µM;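 active means CYP2C19 inhibition above a set limit at 5 µM in the primary screen, cut at about 50% in these data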;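 further: plate controls were negative control wells for no effect and 2.5 mM tranylcypromine positive control for full effect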
CYP2C9 act – CYP2C9 (human) activation; P11712; activation factor at 5 µM; recombinant CYP2C9, luciferin-H conversion, luminescence; active compounds read high; factor 1 = untreated enzyme, 0 = blocked; actives 1.4% (n = 96,000);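 active means activation factor of 2 or more for CYP2C9 at a 5 µM dose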;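 further: 0 = sulfaphenazole-blocked wells and 1 = vehicle-only wells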
* hit, by the source's call; nt = no result shown. Unless noted, no stated cut-off is given here; in the data, active means inhibition above about 30%; inactive means the rest.

SMILES	PostGolgi yeast	CYP2C19 activ	CYP2C9 inh	PostGolgi ctrl	CYP2C19 inhib	CYP2C9 act
COc1ccc(C)cc1S(=O)(=O)N(CC(N)=O)Cc1ccccc1	-2.4	0	33.2	-4.5	98.6*	0.7
Cc1ccccc1C(NC(N)=O)c1ccccc1 (centres undefined)	-0.7	0.1	28.8	8.9	94.9*	0.7
COc1cc([C@H]2[C@@H]3CCCC[C@]3(O)CCN2CC(=O)Nc2ccc(C)cc2)ccc1O	-6.6	0.4	74.1*	4.7	63.2*	0.3
O=C(CSCc1ccccc1)Nc1ccc(Cl)cn1	6.5	0.4	69.9*	8.8	64.5*	0.3
CCCCOC(=O)Cn1c(=O)oc2ccc(C)cc21	-1.9	0.7	-123.0	29.0	25.7	2.2*
COc1ccc(-n2c(SCC(=O)Nc3ccccc3)nc3c(c2=O)SCC3)cc1	-2.6	0.6	32.9	40.3*	42.3	0.7
Cc1nn(C)c(Oc2cccc(Cl)c2)c1C(=O)Nc1ccc(F)cc1F	10.7	0.9	-0.4	9.9	13.9	1
Cc1cc2nc(C(F)(F)F)[nH]c(=O)n2n1	4.3	1	-9.9	7.9	-4.3	1.1
CC(C)OC(=O)c1nnn(-c2nonc2N)c1CN1CCc2ccccc2C1	1.2	0.9	68.2*	47.2*	12.8	0.3
COc1ccc([N+](=O)[O-])cc1/C=N/NC(=O)/C(=C\c1cccs1)NC(=O)c1ccccc1	-9.2	0.6	24.6	19.3	37.9	0.8
CN(c1cccc(NC(=O)CSc2ccc(Cl)cc2)c1)S(C)(=O)=O	-1.1	0.7	45.0	8.2	25.3	0.6
CC1Cc2ccccc2N1C(=O)CN1CCc2ccccc2C1 (centres undefined)	11.8	0.1	36.2	4.6	92.0*	0.6
O=C(Nc1ccc(N2CCN(C(=O)c3ccccc3)CC2)cc1)c1cc2ccccc2o1	-5.0	0.8	24.4	-2.5	18.0	0.8
Cc1cc2ncn(-c3ncnc4sc5c(c34)CCCC5)c2cc1C	-5.9	0.2	65.9*	38.7*	82.8*	0.3
CC1Cc2ccccc2N1C(=O)CSc1nnc(CNc2ccccc2)o1 (centres undefined)	-0.3	1	-3.2	36.9*	-0.4	1
N#CC1(c2ccccc2)CCCN1C(=O)c1ccccc1Cl (centres undefined)	-1.3	1.1	-0.1	17.4	-5.1	1
O=C(CSc1nc2ccc(S(=O)(=O)N3CCOCC3)cc2[nH]1)N1CCOCC1	-2.5	0.8	6.5	12.0	15.6	0.9
Cc1cc(OCC(=O)Nc2ccc3c(c2)OCCO3)ccc1Cl	-8.7	0.8	14.8	-0.9	17.0	0.9
Cc1cccc(NC(=S)NNC(=O)c2sccc2C)c1	1.9	0.3	88.0*	9.2	73.3*	0.1
COc1ccc(NC(=O)CC2C(=O)N(c3cccc(C)c3)C(=O)N2C2CCCCC2)cc1 (centres undefined)	0.0	0.4	46.8	15.3	55.8*	0.5
CCOc1ccc(/C(O)=C2\C(=O)C(=O)N(c3cc(C)on3)C2c2ccccc2OC)cc1 (centres undefined)	10.2	1	-8.8	15.1	-1.2	1.1
COc1ccc(CC(=O)Nc2ccc3c(c2)OCO3)cc1S(=O)(=O)N1CCOCC1	5.9	1	-4.9	2.0	-4.1	1
CCOC(=O)C(NC(=O)CC)(N1CCc2ccccc2C1)C(F)(F)F (centres undefined)	-18.8	0.8	55.8*	3.0	21.8	0.4
Cc1cc(NS(=O)(=O)c2ccc(C3CCCCC3)cc2)no1	8.3	0.9	37.7	33.5*	11.9	0.6
O=C(COc1ccccc1Cl)N1CCN(c2ccc([N+](=O)[O-])c(N3CCOCC3)c2)CC1	-9.4	0.7	85.3*	13.9	31.6	0.1
SMILES	PostGolgi yeast	CYP2C19 activ	CYP2C9 inh	PostGolgi ctrl	CYP2C19 inhib	CYP2C9 act
CCN(CC)S(=O)(=O)c1ccc2[nH]cc(C(=O)NCCC3=CCCCC3)c(=O)c2c1	-2.9	0.2	91.1*	-1.6	75.8*	0.1
CCCNC(=O)CCn1c(-c2ccc(C)cc2)cc(C(=O)OCC)c1C	10.1	0.3	61.8*	18.4	66.2*	0.4
C=CCn1c(O)c(C(CC)=Nc2ccccc2NC(=O)CC)c(=O)[nH]c1=O	0.8	0.3	59.9*	-1.8	71.5*	0.4
Cc1nc(N)sc1-c1nnc(SCC(=O)Nc2nccs2)n1C	-2.4	0.7	34.4	5.3	27.1	0.7
Cc1c(C(C)(C)C)c(C=S)n2ccccc12	0.3	0.7	34.8	0.3	34.2	0.7
Cc1ccccc1Nc1nc(-c2sc(NC(=O)c3ccco3)nc2C)cs1	-0.8	0.7	29.9	0.9	28.7	0.7

From PubChem
